The whole screen tested about 13,000 compounds, of which about 3,200 (25%) showed an effect of 50% or more. Some of the results follow.
Each molecule was assayed on P. falciparum stage V gametocytes. Details: 48 h, 5 µM; inhibitor.
Design: BacTiter-Glo ATP luminescence viability of purified stage V gametocytes in 384-well plates, per cent inhibition versus DMSO

Compound	% Inhibition [%]
Fc1ccc2[nH]cc(CCN3CCC(CNCc4ccccc4)CC3)c2c1 [TCMDC-131984]	53.36
Cc1cc(NCCc2ccccc2)nc(/N=C(\N)Nc2cccc(F)c2)n1 [TCMDC-138373]	55.97
O=C(Nc1ccc(Cn2ncc(N3CCCNCC3)c(Cl)c2=O)cc1)Nc1cccc(Oc2ccccc2)c1 [TCMDC-133316]	4.228
O=C(Nc1cccc(-c2ccc(CN3CCCC3)cc2)c1)c1cccc(Cl)c1 [TCMDC-132643]	24.88
OC(CNCc1ccccc1Oc1ccccc1)c1cccc(C(F)(F)F)c1 (stereo not drawn) [TCMDC-140397]	30.17
CCCCCCN(CCCCCC)CC(O)c1cc(-c2ccc(Cl)cc2)nc2c(C)cc(C)cc12 (stereo not shown) [TCMDC-125503]	-72.43
CCCCNc1cc(C)nc(NCc2ccccc2)n1 [TCMDC-123663]	33.56
Fc1ccc2[nH]c(-c3ccc(-c4ccc(CNCCc5ccncc5)cc4)cc3)nc2c1.O=C(O)C(F)(F)F [TCMDC-132851]	-25.93
COc1ccc(C2N=C(N)N=C(N)N2OCc2ccccc2)cc1OC (stereo not shown) [TCMDC-131345]	5.736
OC(CNCCCc1ccccc1)c1cc(OCc2ccccc2)cc(OCc2ccccc2)c1 (stereo not drawn) [TCMDC-132033]	38.73
N#Cc1ccc(NC(=O)N2CCCN(CCCCCNC(=O)/C=C/c3ccc(Cl)c(Cl)c3)CC2)cc1 [TCMDC-135746]	-26.45
Cc1ccc(OCCCON2C(N)=NC(N)=NC2(C)C)cc1C [TCMDC-131650]	7.659
NCc1cccc(-c2ccccc2CNC2CCN(Cc3ccccc3)CC2)c1 [TCMDC-140467]	102.5
O=C(NCCc1ccccc1)N(Cc1ccccc1-c1cccc(CNC2CCCC2)c1)C1CCN(Cc2ccccc2)CC1 [TCMDC-140612]	64.34
CN1CC=C(c2c[nH]c3ccc(OCc4ccccc4)cc23)CC1 [TCMDC-132113]	-6.135
CCc1cccc(OCC2CCCN(c3ccc(C(=O)NC4CC4)cn3)C2)c1 (stereo not drawn) [TCMDC-134039]	7.857
COc1ccc(-c2cc(C(=O)N[C@@H](CC3CCCCC3)C(=O)NCCN3CCCC3)ccc2O)cc1 [TCMDC-140802]	56.09
COC(=O)c1ccc(CC(C)NCC(O)c2cccc(I)c2)cc1 (stereo not drawn) [TCMDC-131484]	-10.65
Brc1cc(Br)c2c(c1)C(NCCCNc1nc3ncccc3[nH]1)CCN2 (stereo not shown) [TCMDC-140066]	-91.96
Cc1cc(N2CCNCC2)c2cc(NC(=O)Nc3ccc(Cl)c(Cl)c3)ccc2n1 [TCMDC-139533]	55.92
Clc1ccc(-c2[nH]c3ccccc3c2CN2CCC(N3CCCCC3)CC2)cc1 [TCMDC-141631]	17.32
O=C(Nc1ccc2ccccc2c1)N(CCCn1ccnc1)Cc1csc(-c2ccc(CNCc3ccccc3)cc2)n1 [TCMDC-141798]	15.32
Cc1ccc(C(c2nnnn2C2CCCC2)N(Cc2ccco2)Cc2ccccc2Cl)cc1 (stereo not drawn) [TCMDC-123569]	15.39
Cc1cc(NCCc2ccccc2)nc(/N=C(\N)Nc2ccccc2Cl)n1 [TCMDC-138370]	92.38
CO/C(=C\C=C\c1cc2cc(Cl)c(Cl)cc2[nH]1)C(=O)NCCCN1CCN(c2cccc(CCCO)c2)CC1 [TCMDC-139412]	14.82

Compound	% Inhibition [%]
CCc1nc(N)nc(N)c1-c1ccc(F)cc1 [TCMDC-137722]	5.569
CN1CCC(NCc2ccc(-c3cccc(-c4nc5ccccc5[nH]4)c3)cc2)CC1 [TCMDC-132551]	85.21
CCCCNC(=O)c1cc(CNC2CCCCC2)ccc1-c1cccc(CNCc2ccc(-c3ccccc3)cc2)c1 [TCMDC-139614]	92.13
CCn1ccc2c(N3CCCCS3(=O)=O)cc(C(=O)N[C@@H](Cc3ccccc3)[C@H](O)CNC(C)(C)c3cccc(C(F)(F)F)c3)cc21 [TCMDC-135317]	87.8
COC(=O)c1ccccc1COc1ccc(CC2(NC(=O)[C@H](Nc3ccc(C#N)c4ccccc34)C(C)(C)C)CCCC2)cc1 [TCMDC-136783]	21.91
CC(C)C[C@@H]1C(=O)N[C@H](C2Cc3ccccc3C2)C(=O)N1[C@@H](C(=O)O)c1ccc(F)cc1F [TCMDC-138777]	-24.68
COc1ccc(CCN(C)CCc2ccc(NC(=O)c3cccc4c(=O)c5ccccc5sc34)cc2)cc1 [TCMDC-131965]	45.76
CC(Oc1ccc(Cl)cc1)C(=O)Nc1cc(C(F)(F)F)ccc1N1CCOCC1 (stereo not drawn) [TCMDC-125311]	3.686
Cc1ccc2nc(C)cc(NN=Cc3ccc(Cl)cc3)c2c1 [TCMDC-123976]	-8.095
O=C(NCc1cccc(C(F)(F)F)c1)C(c1cc2ccccc2o1)N1CCN(C(c2ccccc2)c2ccccc2)CC1 (stereo not shown) [TCMDC-141008]	8.041
Cc1ccc(N2C(=O)C3C(C2=O)C2(c4ccccc4)C(=O)C3(c3ccccc3)C(c3ccccc3)=C2c2ccccc2)cc1 (stereo not shown) [TCMDC-124241]	-3.804
COc1ccc(NC(=O)CCNc2cc(C)nc(Nc3ccccc3)n2)cc1 [TCMDC-134731]	16.78
CCc1ccc(C2CCN(CCCCNC(=O)c3ccc(NC(=O)c4ccc(Cl)cc4)cc3)CC2)c(OCCO)c1 [TCMDC-138703]	131.2
CN(Cc1ccc(NC(=O)NC2CCN(C(=O)/C=C/c3ccc(Cl)c(Cl)c3)CC2)cc1)C1CCOCC1 [TCMDC-140523]	15.53
CS(=O)(=O)N1CC2(CCN(CCC(NC(=O)NCc3ccccc3Cl)c3ccc(Cl)c(Cl)c3)CC2)c2ccccc21 (stereo not drawn) [TCMDC-141768]	10.44
COC(=O)CCCCOc1cc(Cc2cnc(N)nc2N)cc(OC)c1OC [TCMDC-138041]	1.908
Oc1ccccc1CN1CCC2(CCCN(Cc3ccccc3F)C2)C1 (stereo not shown) [TCMDC-124620]	28.07
O=C(NC1CC1)c1ccc(Cn2c(SCc3cccc(Cl)c3)nc3ccccc3c2=O)cc1 [TCMDC-123576]	23.52
CCN(CC)CCn1c(=N)n(CC(=O)c2ccc(-c3ccccc3)cc2)c2ccccc21 [TCMDC-124026]	67.24
CNC(=O)c1cc(S(=O)(=O)N2CCN(c3ccccn3)CC2)c(C)s1 [TCMDC-124846]	34.83
CN1c2ccc([N+](=O)[O-])cc2C(C)(C)C12C=Cc1cc(Br)cc([N+](=O)[O-])c1O2 (stereo not shown) [TCMDC-124178]	98.03
Fc1ccc(-c2cc3ncnc(N4CCN(CCN5CCCC5)CC4)c3s2)cc1 [TCMDC-125053]	6.032
COc1ccc2nc(C)cc(Nc3ccc(Oc4ccc(Cl)cc4)c(Cl)c3)c2c1 [TCMDC-123477]	-13.35
Cc1cccc(NC(=O)NCc2ccccc2)n1 [TCMDC-123843]	1.75
CCOc1cc(-c2nnc3[nH]c(=O)n(C)c(=O)c3n2)ccc1OC(C)C [TCMDC-124558]	-22.82

Compound	% Inhibition [%]
CN(C)CCN1CCN(Cc2cccc(-c3csc(-c4nc5ccccc5[nH]4)c3)c2)CC1 [TCMDC-133793]	29.26
Cc1cc(NC(=O)Nc2ccc3nccc(N4CCN(C)CC4)c3c2)ccc1Br [TCMDC-139361]	36.21
COc1ccc(NC(=O)Nc2cccc(-c3cccc(-c4nc5ccc(F)cc5[nH]4)c3)c2)cc1 [TCMDC-133249]	-8.23
O=C(/C=C/c1ccc(Cl)c(Cl)c1)NCCC1CCC(N2CCC(c3c[nH]c4ccc(O)cc34)CC2)CC1 (stereo not drawn) [TCMDC-139824]	-86.05
O=C(C(=O)c1ccc(Nc2ccnc3cc(-c4ccccn4)ccc23)cc1)c1ccccc1 [TCMDC-138204]	-8.545
O=C(N[C@H](Cc1ccc(Cl)cc1)C(=O)N1CCN(c2ccnc3cc(Cl)ccc23)CC1)[C@H]1Cc2ccccc2CN1 [TCMDC-141498]	2.012
Cc1cccc2nc(-c3ccc(-c4ccc(C(=O)NCCN5CCCC5)cc4)s3)[nH]c12 [TCMDC-132316]	46.47
c1ccc(CNc2nc(NCCc3cnc[nH]3)nc(N3CCCC4CCCCC43)n2)cc1 (stereo not shown) [TCMDC-139742]	0.6761
COc1cc(CC(C)NCC(O)c2cccc(C(F)(F)F)c2)ccc1OCc1ccccc1 (stereo not shown) [TCMDC-131479]	14.56
CCOc1ccc(N2CCN(CCCCNC(=O)c3ccc(NC(=O)c4ccc(Cl)cc4)cc3)CC2)c(OCC)c1 [TCMDC-138243]	4.088
Cc1cc(NCCc2ccccc2)nc(/N=C(\N)Nc2cccc(Cl)c2)n1 [TCMDC-138364]	54.32
CCOC(=O)c1c[nH]c2c(ccc3ccccc32)c1=O [TCMDC-123857]	33.13
CCCCCCNC(=O)C(N)CCCC(N)C(=O)NCCCCCC (stereo not shown) [TCMDC-131401]	16.24
O=C(Nc1ccc(C(=O)N2CCN(CCN3CCN(c4cccc(C(F)(F)F)c4)CC3)CC2)cc1)c1ccc(OC(F)(F)F)cc1 [TCMDC-138147]	-46.71
COc1ccc(-c2ccc(NC(=O)c3ccc(Cl)cc3)cc2)cc1CN(C)CCN(C)C [TCMDC-132511]	46.96
Cc1cc(C)c2cc(CNCCCNc3nc4ccccc4[nH]3)[nH]c2c1 [TCMDC-140069]	42.15
CC(C)COc1ccc(Cl)cc1Cc1nc(-c2nc3ccc(CN(C)C)cc3[nH]2)co1 [TCMDC-136809]	-8.138
CCC(=O)c1cc(C(=O)NCCc2cccc(OC)c2)ccc1OC [TCMDC-140139]	9.268
COc1ccc(CNC2CCN(C)CC2)cc1-c1ccc(S(=O)(=O)NCc2ccccc2)cc1 [TCMDC-132244]	110.3
COc1ccc(CNCc2ccsc2)cc1-c1ccc(S(=O)(=O)NCCN2CCCC2)s1 [TCMDC-132298]	91.71
CC(=NNC(=N)N)C(=O)Nc1ccc(Cl)c(Cl)c1 [TCMDC-137564]	-28.53
O=C(Nc1cccc(-c2nn3ccccc3c2-c2ccnc(Nc3ccccc3)n2)c1)c1cc(F)ccc1F [TCMDC-135823]	-54.26
O=C(NC1CC1)C1CCN(Cc2cc3ccccc3n2Cc2ccc(Cl)cc2)CC1 [TCMDC-125065]	41.24

Source: article PMC4552634, “A New Set of Chemical Starting Points with Plasmodium falciparum Transmission-Blocking Potential for Antimalarial Drug Discovery” (PLoS ONE, 2015)
